DAX1 inh-1: blocks DAX1 repression of SF-1 activated StAR promoter; HEK293T StAR-luciferase reporter, SF-1/DAX-1 repression relief; inhibition, % at 6.8 µM; 370,000 compounds, 1.1% hits;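 active means inhibition above the mean over all tested compounds plus 3 SD, cut at about 3.6% in these data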;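 further: higher inhibition means more luminescence from relief of DAX-1 repression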
DAX1 inh-2: inhibits human nuclear receptor DAX1. P51843. HEK293 Gal4-DAX1 luciferase reporter, luminescence. inhibition, % at 6.75 µM. 340,000 compounds, 0.99% hits;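 active means inhibition above the mean over all tested compounds plus 3 SD, cut at about 4.2% in these data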;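 further: inhibition shows as a rise in luminescence from relieved DAX1 repression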
Target sequence (P51843 207-470 limits assumed): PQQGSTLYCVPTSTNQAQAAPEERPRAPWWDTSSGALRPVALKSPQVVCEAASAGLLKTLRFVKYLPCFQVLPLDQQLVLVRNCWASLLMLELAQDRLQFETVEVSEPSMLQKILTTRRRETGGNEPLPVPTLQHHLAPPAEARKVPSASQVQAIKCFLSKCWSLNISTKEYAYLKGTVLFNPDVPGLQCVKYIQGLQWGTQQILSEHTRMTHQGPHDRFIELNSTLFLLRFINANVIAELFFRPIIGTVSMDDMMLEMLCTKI
hgDAF-12 ag: hgDAF-12 agonism, primary luciferase screen. activation, % at 6.8 µM. HEK293 GAL4-hgDAF12 UAS-luciferase reporter, agonist luminescence; normalized to butyrate control. 370,000 compounds, 1.8% hits. AID 687014;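 active means activation above a cutoff set at the mean of all screened compounds plus 3 SD, cut at about 10% in these data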
ssDAF12 agonist: S. stercoralis DAF-12 activation, primary screen; HEK293 ssDAF-12/GRIP1 lit1-tk-luc reporter, luminescence; % of 3 µM dafachronic acid response; activation, % at 6.8 µM; 370,000 compounds, 1% hits; AID 652126;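 active means activation above the mean over all tested compounds plus 3 SD, cut at about 0.9% in these data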
NR1D1 modulator: modulators of human Rev-erb alpha DNA binding. Rev-erbα–FITC-DNA binding, fluorescence polarization, 90 min. P20393. activity, % at 10 µM. 370,000 compounds, 0.79% hits;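 active means activity above about 14%, limit read from the data; passing the limit was not always enough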
hcDAF-12 act: H. contortus DAF-12 activation, primary screen; 370,000 compounds, 1.4% hits; HEK293 hcDAF-12 lit1-tk-luc reporter, luminescence; 0% DMSO, 100% Δ7-dafachronic acid; activation, % at 6.8 µM;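 active means activation above the mean of all tested compounds plus 3 SD, cut at about 5.5% in these data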
DAX1 conf: NR0B1 (human) inhibition, confirmation; shares compounds with DAX1 inh-1; HEK293T StAR-promoter luciferase reporter, SF-1/DAX-1 repression; inhibition, % at 6.8 µM; 2,400 compounds, 87% hits;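 active means inhibition above the average of every tested compound plus 3 SD, cut at about 3.8% in these data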;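 further: active compounds raise luminescence by relieving repression of the StAR reporter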
SF1 AF2mut Luc: nonselective inhibitor or artifact in SF-1 mutant DAX1 counter-screen; shares compounds with DAX1 inh-1; HEK293 StAR-luciferase, SF-1 AF2 mutant, luminescence; inhibition, % at 6.8 µM; 2,400 compounds, 78% hits; AID 652136;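 active means inhibition above the mean of all tested compounds plus 3 SD, cut at about 3% in these data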
LXR ag: activates human LXR-beta, counter-screen for hcDAF-12 agonists. HEK293 Gal4-LXR tk-luc reporter, luminescence, 24 h; normalized: DMSO 0%, positive control 100%. 3,400 tested, under 10 active. activation, % at 6.8 µM. shares compounds with hcDAF-12 act;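 active means mean percent activation of the reporter above a cutoff set as the average over tested compounds plus their standard deviation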
hcDAF12 conf: hcDAF-12 agonism, confirmation assay; HEK293 hcDAF-12 lit1-tk-luc reporter, luminescence; % of Δ7-dafachronic acid response; AID 743032; activation, % at 6.8 µM; 3,400 compounds, 61% hits; shares compounds with hcDAF-12 act;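 active means mean activation across triplicate tests above the threshold derived from the earlier primary screen, cut at about 5.5% in these data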
hgDAF12 conf: hgDAF-12 agonism, confirmation assay; shares compounds with hgDAF-12 ag; AID 743050; HEK293 GAL4-hgDAF12 luciferase reporter, agonist mode; percent of butyrate response; 3,300 compounds, 80% hits; activation, % at 6.8 µM;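 active means mean activation over triplicate wells above the hit cutoff derived from the earlier primary screen, cut at about 11% in these data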
LXRb DAF12 ctr: counter-screen for DAF-12 agonists: agonists of human LXR-beta | shares compounds with hgDAF-12 ag | HEK293 Gal4-LXR luciferase reporter, 24 h | activation, % at 6.8 µM | 3,300 tested, under 10 active;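 active means mean activation of the triplicate above a set limit carried over from the primary screen, none filed active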
Large screens that a line does not name were inactive (follow-up assays come after a bar, where shown). Hits are enriched below; roughly 4.8% of the tested compounds scored in any of these assays.

Cn1c(=NC(=O)c2ccco2)sc2ccccc21	DAX1 inh-1 7.1, hgDAF-12 ag 21, ssDAF12 agonist 4.0, hcDAF-12 act 20 | DAX1 conf 8.1 | SF1 AF2mut Luc 4.9 | LXR ag inactive | hcDAF12 conf 16 | hgDAF12 conf 20 | LXRb DAF12 ctr inactive
O=C(Nc1ccccc1O)c1ccc(NC(=O)C2CC2)cc1	DAX1 inh-1 42.1, DAX1 inh-2 9.5, hgDAF-12 ag 62.1, hcDAF-12 act 9.8 | DAX1 conf 46.2 | SF1 AF2mut Luc 22.3 | LXR ag inactive | hcDAF12 conf 7.9 | hgDAF12 conf 69.0 | LXRb DAF12 ctr inactive
CCOC(=O)c1sc(NC(=O)CSc2nc(C)cc(C)n2)c(C#N)c1C	none
Cc1c(C(=O)N2c3ccccc3CC2C)oc2ccccc12 (stereo not given)	DAX1 inh-1 5.3, hgDAF-12 ag 18, ssDAF12 agonist 2.3, hcDAF-12 act 11 | DAX1 conf 8.8 | SF1 AF2mut Luc 6.1 | LXR ag inactive | hcDAF12 conf 17 | hgDAF12 conf 20 | LXRb DAF12 ctr inactive
CC1=Nc2ccccc2N=C(N)C1c1ccccc1 (stereo not given)	DAX1 inh-1 5.1, hgDAF-12 ag 18.1, ssDAF12 agonist 1.5, hcDAF-12 act 7.4 | DAX1 conf 3.7 | SF1 AF2mut Luc 4.3 | LXR ag inactive | hcDAF12 conf inactive | hgDAF12 conf 13.1 | LXRb DAF12 ctr inactive
N#Cc1cc2c(nc1SCC(=O)O)CCCCC2	none
C=CCNC(=S)Nc1sc2c(c1C(=O)OCC)CCN(C(=O)OCC)C2	none
CCCC(=O)OC[C@H]1CN(C2CCCC2)S(=O)(=O)c2c(Oc3ccc(F)cc3)cccc2O1	none (no result: DAX1 inh-2)
Cc1ccc(Cc2c(-c3ccc(F)cc3)nc3cc(C)ccn23)cc1	DAX1 inh-1 6.6, hgDAF-12 ag 17 | DAX1 conf inactive | SF1 AF2mut Luc inactive | hgDAF12 conf inactive | LXRb DAF12 ctr inactive
O=C(CCCc1cccs1)Nc1ccc2c(c1)OCO2	DAX1 inh-1 5.5, DAX1 inh-2 6.0, hgDAF-12 ag 22.0 | DAX1 conf 9.7 | SF1 AF2mut Luc 6.7 | hgDAF12 conf 14.1 | LXRb DAF12 ctr inactive
CCCC(=O)N1CCC[C@]2(CC[C@H](CCC#N)O2)C1	none (no result: DAX1 inh-2)
Cc1ccc(NCc2nc3ccccc3n2C)cc1	DAX1 inh-1 6.3, hgDAF-12 ag 14, ssDAF12 agonist 3.5, hcDAF-12 act 15 | DAX1 conf 15 | SF1 AF2mut Luc 8.2 | LXR ag inactive | hcDAF12 conf 17 | hgDAF12 conf 18 | LXRb DAF12 ctr inactive
CCNC(=S)NNC(=O)c1cc(-c2ccc(OCC)cc2)nc2ccccc12	DAX1 inh-1 7.7, hgDAF-12 ag 15.8, ssDAF12 agonist 1.3, hcDAF-12 act 9.0 | DAX1 conf 16.7 | SF1 AF2mut Luc 8.6 | LXR ag inactive | hcDAF12 conf 11.7 | hgDAF12 conf 25.3 | LXRb DAF12 ctr inactive
Cc1ccc(S(=O)(=O)N2CCCC2C(=O)N2CCc3ccccc3C2)cc1C (stereo not given)	none (no result: DAX1 inh-2)
COc1ccc(-c2cn3cccc(C)c3n2)cc1F	DAX1 inh-1 5.0, hgDAF-12 ag 18, ssDAF12 agonist 1.0, hcDAF-12 act 7.9 | DAX1 conf 14 | SF1 AF2mut Luc 9.0 | LXR ag inactive | hcDAF12 conf inactive | hgDAF12 conf 16 | LXRb DAF12 ctr inactive
CNc1nc(-c2c[nH]c3ccccc23)cs1	none
CC(C)NC(=O)C1CCN(c2cncnc2)CC1	none (no result: DAX1 inh-2)

Screening data as filed in PubChem.
